# Measurements published in PubChem BioAssay (NCATS).
# Records with an inconclusive call do not appear. Entries that show only a call come without a potency. Calls of active or inactive are those of the source. Unless noted, calls follow the shape of the dose curve; as a rule, active = well fitted curve in the direction sought with a large enough effect; inconclusive = small, poorly fitted or top-dose-only effect, or another doubt; inactive = no such curve, though single readings can be large; an effect the other way counts as inactive or inconclusive.
# Molecular target: ATP-dependent 6-phosphofructokinase (Trypanosoma brucei brucei) (UniProt O15648)
# Sequence (O15648 whole entry, looked up): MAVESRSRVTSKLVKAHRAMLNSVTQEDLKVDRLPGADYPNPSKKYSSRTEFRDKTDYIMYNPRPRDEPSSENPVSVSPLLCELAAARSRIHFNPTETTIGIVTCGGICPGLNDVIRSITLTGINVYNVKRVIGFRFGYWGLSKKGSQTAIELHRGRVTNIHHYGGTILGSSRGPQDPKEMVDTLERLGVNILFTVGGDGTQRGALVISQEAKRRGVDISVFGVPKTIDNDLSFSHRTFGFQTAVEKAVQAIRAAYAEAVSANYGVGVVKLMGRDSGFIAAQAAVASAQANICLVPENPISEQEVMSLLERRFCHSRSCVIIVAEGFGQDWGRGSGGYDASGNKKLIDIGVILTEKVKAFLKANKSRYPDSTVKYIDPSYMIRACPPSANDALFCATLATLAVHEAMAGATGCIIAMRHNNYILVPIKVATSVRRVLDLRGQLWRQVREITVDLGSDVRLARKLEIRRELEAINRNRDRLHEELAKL
# Experiment: qHTS Assay to Find Inhibitors of T. brucei phosphofructokinase: hit validation (AID 492961);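 also: luminescence reports ADP formed as PFK phosphorylates fructose-6-phosphate with ATP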
# Details: T. brucei PFK, ADP-Glo luminescence; series mostly up to 51.4 µM
# Outline: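 PFK 1.25 nM, F6P 0.5 mM, ATP 0.1 mM, MgCl2 5 mM, 0.1 M TEA pH 8.0, Tween20 0.01%, BSA 0.1%; 45 min RT. ADP-Glo two-step detection, luminescence. qHTS titration; curve fitting with curve-class categorization.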
row,Compound,Potency
1,CC(O)CN(CCN(CC(C)O)CC(C)O)CC(C)O (configuration not stated),inactive
2,Cc1ncc(COP(=O)(O)O)c(C=O)c1O,inactive
3,CCOC(CN1CCN(CC(C)C(=O)c2ccccc2)CC1)c1ccccc1 (configuration not stated),inactive
4,Cc1cc(N)c2ccccc2[n+]1CCCCCCCCCC[n+]1c(C)cc(N)c2ccccc21,inactive
5,O=S(=O)(O)NC1CCCCC1,inactive
6,O=C(O)CN1C(=O)c2cccc3cccc(c23)C1=O,inactive
7,CC(C(O)c1ccc(O)cc1)N1CCC(Cc2ccccc2)CC1 (configuration not stated),inactive
8,COc1ccccc1O,inactive
9,Cc1c(O)cccc1C(=O)N[C@@H](CSc1ccccc1)[C@H](O)CN1C[C@H]2CCCC[C@H]2C[C@H]1C(=O)NC(C)(C)C,inactive
10,COc1cc2[nH]c(=O)[nH]c(=O)c2cc1OC,inactive
11,CC(=O)Oc1ccc(C2(c3ccc(OC(C)=O)cc3)C(=O)Nc3ccccc32)cc1,inactive
12,O=C1O[C@H]([C@@H](O)CO)C(O)=C1O,inactive
13,Oc1cccc(O)c1,inactive
14,O=C1c2c(O)cccc2Cc2cccc(O)c21,inactive
15,C[C@H]1O[C@@H](n2cc(F)c(=O)[nH]c2=O)[C@H](O)[C@@H]1O,inactive
16,COc1ccc2[nH]c(S(=O)Cc3ncc(C)c(OC)c3C)nc2n1 (configuration not stated),inactive
17,NC(=O)NNc1ccccc1,inactive
18,CC[C@@]1(c2ccccc2)NC(=O)N(C)C1=O,inactive
19,CCOC(=O)c1ccc(O)cc1,inactive
20,CCN(CC)CCNC(C(=O)OCCC(C)C)c1ccccc1 (configuration not stated),inactive
21,O=c1cc[nH]c(=O)[nH]1,inactive
22,CCCCOc1cc(C(=O)OCCN(CC)CC)ccc1N,inactive
23,Cc1cc(CC(=O)O)n(C)c1C(=O)c1ccc(Cl)cc1,inactive
24,O=C1NS(=O)(=O)c2ccccc21,inactive

# Tested on: not listed separately
# Experiment: Validation screen for small molecules that induce genotoxicity in human embryonic kidney (HEK293T) cells expressing luciferase-tagged ELG1 (AID 493106); also: potency is read from the fitted curve at half-maximal effect
# Details: luminescence; series mostly up to 46.1 µM
# Outline: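 In this validation screen, increased ELG1-luciferase signal flags compounds causing genetic stress. HEK293T reporter cells are treated 16 hr (37 °C, 5% CO2), developed with ONE-Glo for 30 min at room temperature, and imaged on a CCD-based reader.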
row,Compound,Potency
1,CSc1ccc2c(c1)N(CCC1CCCCN1C)c1ccccc1S2 (configuration not stated),inactive
2,CC(CN(C)C)CN1c2ccccc2CCc2ccccc21 (configuration not stated),inactive
3,CN(C)CCCN1c2ccccc2CCc2ccccc21,inactive
4,Cc1cc(N)c2ccccc2[n+]1CCCCCCCCCC[n+]1c(C)cc(N)c2ccccc21,inactive
5,CNCC(O)c1ccc(O)c(O)c1 (configuration not stated),inactive
6,CC(C(O)c1ccc(O)cc1)N1CCC(Cc2ccccc2)CC1 (configuration not stated),inactive
7,CCN(CC)CCCC(C)Nc1c2ccc(Cl)cc2nc2ccc(OC)cc12 (configuration not stated),2590 nM (active)
8,CN(C)CCC=C1c2ccccc2CCc2ccccc21,inactive
9,CC(C)(C)[C@]1(O)CCN2C[C@H]3c4ccccc4CCc4cccc(c43)[C@@H]2C1,inactive
10,CCN(CC)CCOC(=O)C1(C2CCCCC2)CCCCC1,inactive
11,CCN(CC)CCNC(=O)c1cc(Cl)c(N)cc1OC,inactive
12,CNCCC(Oc1ccc(C(F)(F)F)cc1)c1ccccc1 (configuration not stated),inactive
13,CN(C)CCCN1c2ccccc2Sc2ccc(Cl)cc21,inactive

# Molecular target: ATPase family AAA domain-containing protein 5 (Homo sapiens) (UniProt Q96QE3)
# Sequence (Q96QE3 whole entry, looked up, the tested form may be a part): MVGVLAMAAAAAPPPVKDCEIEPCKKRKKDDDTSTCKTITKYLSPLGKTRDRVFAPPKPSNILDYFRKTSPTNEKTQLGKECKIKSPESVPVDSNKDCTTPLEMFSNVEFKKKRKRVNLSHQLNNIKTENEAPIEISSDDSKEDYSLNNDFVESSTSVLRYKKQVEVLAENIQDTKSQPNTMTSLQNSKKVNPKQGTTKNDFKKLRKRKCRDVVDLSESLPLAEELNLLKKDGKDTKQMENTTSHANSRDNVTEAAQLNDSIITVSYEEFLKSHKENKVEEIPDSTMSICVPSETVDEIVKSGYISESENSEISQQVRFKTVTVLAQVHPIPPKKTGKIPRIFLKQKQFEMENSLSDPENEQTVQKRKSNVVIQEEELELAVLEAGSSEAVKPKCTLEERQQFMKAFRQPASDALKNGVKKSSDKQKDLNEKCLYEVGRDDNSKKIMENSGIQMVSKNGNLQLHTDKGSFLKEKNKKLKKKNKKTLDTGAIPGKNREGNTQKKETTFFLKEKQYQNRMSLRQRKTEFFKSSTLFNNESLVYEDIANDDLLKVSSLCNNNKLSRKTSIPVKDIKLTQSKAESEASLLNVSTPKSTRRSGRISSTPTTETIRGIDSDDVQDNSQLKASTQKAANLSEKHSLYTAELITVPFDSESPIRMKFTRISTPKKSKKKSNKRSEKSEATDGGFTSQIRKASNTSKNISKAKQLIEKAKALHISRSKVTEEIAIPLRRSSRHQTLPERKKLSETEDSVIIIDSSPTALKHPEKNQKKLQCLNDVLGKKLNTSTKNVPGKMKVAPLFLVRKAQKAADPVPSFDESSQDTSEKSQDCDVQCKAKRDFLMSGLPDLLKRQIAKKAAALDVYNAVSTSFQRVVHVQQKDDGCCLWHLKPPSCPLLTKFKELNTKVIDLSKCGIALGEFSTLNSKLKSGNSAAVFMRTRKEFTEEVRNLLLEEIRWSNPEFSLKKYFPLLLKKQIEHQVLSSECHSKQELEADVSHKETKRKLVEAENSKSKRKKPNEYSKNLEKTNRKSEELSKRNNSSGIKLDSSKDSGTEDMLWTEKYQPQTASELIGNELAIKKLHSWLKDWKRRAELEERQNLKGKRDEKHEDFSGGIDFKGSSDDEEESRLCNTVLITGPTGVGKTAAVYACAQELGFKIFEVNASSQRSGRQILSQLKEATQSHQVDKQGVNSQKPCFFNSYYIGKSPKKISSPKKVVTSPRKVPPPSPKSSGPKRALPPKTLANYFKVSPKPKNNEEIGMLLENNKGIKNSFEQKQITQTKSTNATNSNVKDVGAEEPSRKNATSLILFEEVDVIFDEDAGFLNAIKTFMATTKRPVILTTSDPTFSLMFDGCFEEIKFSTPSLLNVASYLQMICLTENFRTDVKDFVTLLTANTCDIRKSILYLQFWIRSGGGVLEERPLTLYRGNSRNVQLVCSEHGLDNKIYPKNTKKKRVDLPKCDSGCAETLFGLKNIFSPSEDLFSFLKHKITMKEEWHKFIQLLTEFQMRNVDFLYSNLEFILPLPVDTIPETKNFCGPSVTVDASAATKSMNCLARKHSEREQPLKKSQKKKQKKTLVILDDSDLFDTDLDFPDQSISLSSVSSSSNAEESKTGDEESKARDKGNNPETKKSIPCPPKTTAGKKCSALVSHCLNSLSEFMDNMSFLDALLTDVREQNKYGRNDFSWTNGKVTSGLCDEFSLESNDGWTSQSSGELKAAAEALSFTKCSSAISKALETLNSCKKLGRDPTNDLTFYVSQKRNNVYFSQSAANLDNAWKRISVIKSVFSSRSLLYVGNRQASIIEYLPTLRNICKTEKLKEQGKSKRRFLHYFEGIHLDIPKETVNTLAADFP
# Experiment: Validation screen for small molecules that inhibit ELG1-dependent DNA repair in human embryonic kidney (HEK293T) cells expressing luciferase-tagged ELG1 (AID 493107);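 also: cells co-treated with the DNA-damaging agent 5-fluorouridine alongside compound; inhibitors lower the ELG1-luciferase luminescence signal; nearly all actives have a fitted effect of over 70% in size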
# Details: HEK293T ELG1-luciferase level, luminescence, 5-fluorouridine co-treatment, 16 h; series mostly up to 46.1 µM
# Outline: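 Compounds reducing 5-fluorouridine-driven ELG1-luciferase signal in HEK293T cells were scored; exposure lasted 16 hr at 37 °C with luminescence detected via ONE-Glo.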
row,Compound,outcome
1,CSc1ccc2c(c1)N(CCC1CCCCN1C)c1ccccc1S2 (configuration not stated),inactive
2,CC(CN(C)C)CN1c2ccccc2CCc2ccccc21 (configuration not stated),inactive
3,CN(C)CCCN1c2ccccc2CCc2ccccc21,inactive
4,CNCC(O)c1ccc(O)c(O)c1 (configuration not stated),inactive
5,CN(C)CCC=C1c2ccccc2CCc2ccccc21,inactive
6,CC(C)(C)[C@]1(O)CCN2C[C@H]3c4ccccc4CCc4cccc(c43)[C@@H]2C1,inactive
7,CCN(CC)CCOC(=O)C1(C2CCCCC2)CCCCC1,inactive
8,CCN(CC)CCNC(=O)c1cc(Cl)c(N)cc1OC,inactive
9,CNCCC(Oc1ccc(C(F)(F)F)cc1)c1ccccc1 (configuration not stated),inactive

# Molecular target: Thyrotropin-releasing hormone receptor (Homo sapiens) (UniProt P34981)
# Sequence (P34981 whole entry, looked up): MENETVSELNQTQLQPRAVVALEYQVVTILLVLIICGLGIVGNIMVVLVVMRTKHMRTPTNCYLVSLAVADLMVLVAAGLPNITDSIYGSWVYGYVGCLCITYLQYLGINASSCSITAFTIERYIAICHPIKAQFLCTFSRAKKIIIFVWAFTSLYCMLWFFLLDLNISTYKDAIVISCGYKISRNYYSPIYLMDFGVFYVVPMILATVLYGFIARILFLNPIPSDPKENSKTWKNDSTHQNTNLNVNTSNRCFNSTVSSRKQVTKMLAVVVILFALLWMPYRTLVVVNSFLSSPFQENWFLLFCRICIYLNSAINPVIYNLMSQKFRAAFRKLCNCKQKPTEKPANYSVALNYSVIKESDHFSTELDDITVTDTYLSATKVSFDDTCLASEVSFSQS
# Experiment: qHTS for Small Molecule Agonists and Allosteric Enhancers of Human TRH Receptor: Validation Screen for Agonists (AID 493127;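 active = calcium activation more than 3 SD above the typical response in the agonist read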;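 also: intracellular calcium rise by fluo-8 fluorescence before TRH EC20 addition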)
# Details: TRH receptor agonist cell assay; at 2 µM; stronger effect = higher value
# Outline: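 Kinetic fluorescence assay of agonist-induced calcium release: overnight-plated TRHR cells, room-temperature fluo-8 loading, baseline then compound addition with per-second reads.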
row,Compound,activation
1,CC(CN(C)C)CN1c2ccccc2CCc2ccccc21 (configuration not stated),6.88% (inactive)
2,CN(C)CCCN1c2ccccc2CCc2ccccc21,2.19% (inactive)
3,Cc1cc(N)c2ccccc2[n+]1CCCCCCCCCC[n+]1c(C)cc(N)c2ccccc21,0.812% (inactive)
4,CNCC(O)c1ccc(O)c(O)c1 (configuration not stated),0.938% (inactive)
5,CC(C(O)c1ccc(O)cc1)N1CCC(Cc2ccccc2)CC1 (configuration not stated),5.75% (inactive)
6,CCN(CC)CCCC(C)Nc1c2ccc(Cl)cc2nc2ccc(OC)cc12 (configuration not stated),-2.88% (inactive)
7,COC(=O)C1=C(C)NC(C)=C(C(=O)OC)C1c1ccccc1[N+](=O)[O-],0.938% (inactive)
8,CN(C)CCC=C1c2ccccc2CCc2ccccc21,1.31% (inactive)
9,C[C@H]1O[C@@H](n2cc(F)c(=O)[nH]c2=O)[C@H](O)[C@@H]1O,0.688% (inactive)
10,CCN(CC)CCOC(=O)C1(C2CCCCC2)CCCCC1,-6.69% (inactive)
11,CCN(CC)CCNC(=O)c1cc(Cl)c(N)cc1OC,1.31% (inactive)
12,CNCCC(Oc1ccc(C(F)(F)F)cc1)c1ccccc1 (configuration not stated),22.8% (inactive)
13,CN(C)CCCN1c2ccccc2Sc2ccc(Cl)cc21,11.5% (inactive)

# Tested on: not listed separately
# Experiment: Nrf2 qHTS screen for inhibitors: Validation (AID 493153; active = well fitted inhibition curve with a large enough effect in the main read-out, with a control signal flat, not every such curve was filed as active)
# Details: A549 ARE-Fluc reporter, 18-24 h; Potency: luciferase luminescence; viability change: measured here: cytotoxicity max response; luciferase luminescence, at 46.1 µM (top of the series)
# Outline: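 In this counterscreened reporter format, each well gives two signals: CellTiter-Fluor fluorescence for cytotoxicity and ARE-luciferase luminescence for Nrf2 function. A549 ARE_Fluc cells in 5% FBS OPTI-MEM were exposed to compound titrations for 18-24 h.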
Compound,Potency,viability change [%]
CN(C)CCCN1c2ccccc2CCc2ccccc21,inactive,-5.46
CNCC(O)c1ccc(O)c(O)c1 (configuration not stated),inactive,1.42
CC(C(O)c1ccc(O)cc1)N1CCC(Cc2ccccc2)CC1 (configuration not stated),inactive,-19.8
CN(C)CCC=C1c2ccccc2CCc2ccccc21,inactive,9.1
CC(C)(C)[C@]1(O)CCN2C[C@H]3c4ccccc4CCc4cccc(c43)[C@@H]2C1,inactive,-7.91
CCN(CC)CCOC(=O)C1(C2CCCCC2)CCCCC1,inactive,-2.64
CCN(CC)CCNC(=O)c1cc(Cl)c(N)cc1OC,inactive,-1.22
CNCCC(Oc1ccc(C(F)(F)F)cc1)c1ccccc1 (configuration not stated),inactive,3.02
CN(C)CCCN1c2ccccc2Sc2ccc(Cl)cc21,inactive,4.06
